According to article PMC4336329 (PLoS ONE, 2015):
Among all 310,000 compounds or so, about 14,000 (4.5%) showed an effect of 50% or more. Effects have a minus sign here. The full list was thinned out, with strong results kept by preference.

The compounds below were run against human ether-à-go-go-related gene (hERG) potassium channel (human, UniProt Q12809) (assay: primary screen, population patch clamp on CHO cells stably expressing hERG; higher = less effect of the substance).
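Further: peak tail current of the secondary pulse compared with the same well before compound.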

Chain of human ether-à-go-go-related gene (hERG) potassium channel (Q12809 whole entry, looked up): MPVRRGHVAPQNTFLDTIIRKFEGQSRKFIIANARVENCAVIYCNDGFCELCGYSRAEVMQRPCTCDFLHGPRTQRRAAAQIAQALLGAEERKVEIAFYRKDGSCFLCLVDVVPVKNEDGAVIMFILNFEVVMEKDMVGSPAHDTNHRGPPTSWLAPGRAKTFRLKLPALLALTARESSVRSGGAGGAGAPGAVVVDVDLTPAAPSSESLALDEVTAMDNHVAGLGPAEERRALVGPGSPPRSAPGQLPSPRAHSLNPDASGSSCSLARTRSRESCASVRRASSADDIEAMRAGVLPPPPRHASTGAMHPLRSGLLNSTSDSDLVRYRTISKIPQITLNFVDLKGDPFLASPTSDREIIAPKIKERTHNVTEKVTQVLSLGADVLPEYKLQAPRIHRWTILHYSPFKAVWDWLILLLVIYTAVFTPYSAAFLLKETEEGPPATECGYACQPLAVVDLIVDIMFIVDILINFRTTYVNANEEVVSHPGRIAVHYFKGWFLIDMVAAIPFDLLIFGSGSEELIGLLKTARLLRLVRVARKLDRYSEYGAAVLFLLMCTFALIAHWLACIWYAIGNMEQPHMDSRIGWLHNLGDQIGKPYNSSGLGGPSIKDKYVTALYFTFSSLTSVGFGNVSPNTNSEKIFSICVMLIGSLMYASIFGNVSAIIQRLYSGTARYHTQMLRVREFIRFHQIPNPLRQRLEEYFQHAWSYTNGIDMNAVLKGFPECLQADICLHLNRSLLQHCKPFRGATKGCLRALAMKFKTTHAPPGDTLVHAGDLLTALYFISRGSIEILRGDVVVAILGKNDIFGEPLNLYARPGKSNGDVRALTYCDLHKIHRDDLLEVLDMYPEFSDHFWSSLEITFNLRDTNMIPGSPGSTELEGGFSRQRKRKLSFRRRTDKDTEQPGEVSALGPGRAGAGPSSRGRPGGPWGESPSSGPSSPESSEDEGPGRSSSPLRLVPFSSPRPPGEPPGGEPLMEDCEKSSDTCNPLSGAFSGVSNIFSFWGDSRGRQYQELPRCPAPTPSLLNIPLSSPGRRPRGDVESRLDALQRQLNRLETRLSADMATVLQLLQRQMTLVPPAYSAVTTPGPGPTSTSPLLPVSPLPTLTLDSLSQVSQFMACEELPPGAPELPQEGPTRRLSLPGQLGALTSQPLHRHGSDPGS

Row | SMILES | hERG current change (%, negative = inhibition) at 10uM [%]
1 | CCS(=O)(=O)N1CCC(N2CCN(c3ccccc3)CC2)CC1 | -10.9
2 | Cc1cc(C(=O)CSc2cccc[n+]2[O-])c(C)n1-c1ccc(OC(F)F)cc1 | -61.9
3 | COCCn1c(CN2CCN(C(=O)c3ccco3)CC2)nc2c1c(=O)n(C)c(=O)n2C | -9.04
4 | NNC(=O)c1sccc1OCc1ccc(Cl)cc1 | 2.41
5 | Cc1ccc(S(=O)(=O)N2CCN(C(=O)CN3C(=O)c4ccccc4C3=O)CC2)c(C)c1 | 9.02
6 | CC(C)n1c(N2CCN(C(=O)c3cccs3)CC2)nc2ccccc21 | -49.2
7 | CCOc1ncccc1C(=O)OCC(=O)c1ccc(C)c(C)c1 | -20.2
8 | CCOc1cccc(OCCOCCN(C)Cc2ccccc2)c1 | -49.3
9 | O=C(O)C(=O)O.O=C(c1ccccc1)c1ccc(OCCCN2CCCC2)cc1 | -70.6
10 | O=C(Nc1ccc(C(=O)N2CCCC2)cc1)c1ccccc1F | -4.82
11 | CN(C)CCCN(C(=O)c1ccc(Br)s1)c1nc2cc3c(cc2s1)OCO3.Cl | -52
12 | C=CCn1c(SCC(=O)Nc2ccc(C(=O)O)cc2)nnc1-c1cccnc1 | 34.6
13 | O=C(CCN1CCN(c2ccccc2F)CC1)Nc1ccc(F)cc1 | -18.3
14 | O=C(/C(=C/c1ccc(Cl)cc1)c1nc2ccccc2[nH]1)c1cccs1 | 2.82
15 | CCOc1cc(N2CCOCC2)c(OCC)cc1NC(=O)CSc1n[nH]c(N)n1 | 38.2
16 | COc1ccc(CCNC(=O)C2CCN(S(=O)(=O)c3c(C)noc3C)CC2)cc1OC | -16.9
17 | O=C(N/N=C/c1ccc(OC(=O)c2ccc3c(c2)OCO3)cc1)c1cncc(Br)c1 | 10.8
18 | O=C(CN(Cc1ccc2c(c1)OCO2)C(=O)CNS(=O)(=O)c1ccccc1)NCc1ccco1 | -22
19 | CC(C)(C)c1ccc(-n2ncc3c2CCCC3NC(=O)C2(C(N)=O)CC2)cc1 (stereo not drawn) | -29.1
20 | CCCCc1nc(N2CCN(C(=O)c3ccco3)CC2)c(C#N)c2c1CCCC2 | -5.71
21 | O=C(COc1ccccc1)N1CCN(CCN2C(=O)c3cccc4cccc(c34)C2=O)CC1 | -8.43
22 | O=C(c1ccc2c(c1)OCO2)C1CCCN(C2CCN(CCc3ccccc3)CC2)C1 (stereo not drawn) | -69.3
23 | Cc1ccc(CNC(=O)C2CCCN2C(=O)Nc2ccccc2)cc1 (stereo not drawn) | -8.61
24 | COc1ccc(CNC(=O)CN2CCN(c3ccccc3)CC2)cc1 | 3.65
25 | COc1ccc(CC(C)N2CCN(c3ccccc3)CC2)cc1OC (stereo not drawn) | -64
26 | Cc1ccccc1-n1c(C)c(C#N)c(=O)c(-[n+]2ccccc2)c1[S-] | 23.4
27 | CC(=O)C1=C(O)C(=O)OC1c1ccc(Cl)cc1 (stereo not drawn) | 7.92

Row | SMILES | hERG current change (%, negative = inhibition) at 10uM [%]
28 | COc1ccc2oc(C(=O)c3ccccc3)c(NC(=O)CN3CCN(C)CC3)c2c1 | -59.8
29 | Cc1ccnc(SC2CC(=O)N(c3ccc([N+](=O)[O-])cc3)C2=O)n1 (stereo not drawn) | -26.8
30 | CCc1ccc(NC(=O)CC2C(=O)NCCN2C(=O)c2ccc(F)cc2)cc1 (stereo not drawn) | -55.4
31 | CN(C)CCNc1nc2c(c(=O)[nH]c(=O)n2C)n1CC(O)COc1ccc(Cl)cc1 (stereo not drawn) | -20
32 | COc1ccc(C(CNC(=O)c2cccc(NS(=O)(=O)c3ccc(C)c(F)c3)c2)N2CCOCC2)cc1 (stereo not drawn) | -9.43
33 | CCOc1ccc(CNc2ccc3c(c2)ncn3C)cc1 | -46.6
34 | COc1cccc(C(C(=O)NC2CCCC2)N(C(=O)c2ccco2)c2ccc(NC(C)=O)cc2)c1OC (stereo not drawn) | -64
35 | O=C(NCc1cccs1)c1ccccc1F | -3.47
36 | Cc1ccc(CNC(=O)c2ccc(N3CCc4ccccc43)c([N+](=O)[O-])c2)cc1 | 3.31
37 | COc1cccc(-c2nn(-c3ccc(C)cc3)cc2C(=O)NCC2CCCO2)c1 (stereo not drawn) | -62.2
38 | COC(=O)Cc1coc2cc(OC)ccc12 | 11.9
39 | Nc1cc(=O)[nH]c(=O)n1-c1cccc(F)c1 | 18.4
40 | N#Cc1ccccc1NC(=O)COC(=O)CCc1ccccc1 | -14.9
41 | CN(C)CCCN(C(=O)c1ccc(S(=O)(=O)N2CCOCC2)cc1)c1nc2cc3c(cc2s1)OCO3.Cl | -61.4
42 | Cc1ccccc1CC(=O)NCC1CCCCC1 | 1.34
43 | O=C(O)c1cc(-c2cccs2)nn1-c1cccc(Cl)c1 | 17.8
44 | CCC(C(=O)NC1CCCCC1)n1c2ccccc2c2nc(=O)cc(C)n21 (stereo not drawn) | 10.4
45 | COc1cccc(N2CCN(C3CC(=O)N(c4cccc(Cl)c4)C3=O)CC2)c1 (stereo not drawn) | -14.4
46 | O=C(Cc1ccccc1[N+](=O)[O-])NC1CCN(Cc2ccccc2)CC1 | -1.68
47 | CN1CCC(OC(=O)Cc2ccc(Cl)cc2)CC1.Cl | -11
48 | Cc1occc1C(=O)N1CCCC(N2CCN(c3cccc(C(F)(F)F)c3)CC2)C1 (stereo not drawn) | -38.9
49 | COc1ccc(Cn2nnnc2C(c2cc3ccc(OC)cc3[nH]c2=O)N2CCCCCC2)cc1 (stereo not drawn) | -13.6
50 | COc1ccc(CC(C)N2CCN(c3cccc(C(F)(F)F)c3)CC2)cc1OC (stereo not drawn) | -65.9
51 | CCOc1cccc2sc(N(CCCN(C)C)C(=O)c3ccc(S(=O)(=O)N4CCCCCC4)cc3)nc12.Cl | 7.67
52 | O=c1oc(Nc2ccc(F)cc2)nc2ccccc12 | 6.68
53 | CC1CCCN(Cc2nc3c(c(=O)n(C)c(=O)n3C)n2Cc2c(F)cccc2Cl)C1 (stereo not drawn) | -1.45
54 | COc1ccccc1CN(C(=O)c1ccco1)C(C(=O)NC1CCCC1)c1ccncc1 (stereo not drawn) | -8.04
